Screens deposited in PubChem by National Center for Advancing Translational Sciences (NCATS).
An excerpt weighted towards active compounds, which were near 3.3% of everything screened.
NPSR antag: blocks cAMP signaling of the human neuropeptide S receptor. Potency, µM (highest dose often 38.3 µM), for the others: at the highest dose activity change, negative = inhibition, usual class: inhibitors. 220,000 compounds, 1% hits. Q6W5P4. AID 1461. CHO-NPSR cells, cAMP TR-FRET, antagonist mode; further: nearly all actives have a fitted effect of over 50% in size
Target sequence (Q6W5P4 whole entry, looked up): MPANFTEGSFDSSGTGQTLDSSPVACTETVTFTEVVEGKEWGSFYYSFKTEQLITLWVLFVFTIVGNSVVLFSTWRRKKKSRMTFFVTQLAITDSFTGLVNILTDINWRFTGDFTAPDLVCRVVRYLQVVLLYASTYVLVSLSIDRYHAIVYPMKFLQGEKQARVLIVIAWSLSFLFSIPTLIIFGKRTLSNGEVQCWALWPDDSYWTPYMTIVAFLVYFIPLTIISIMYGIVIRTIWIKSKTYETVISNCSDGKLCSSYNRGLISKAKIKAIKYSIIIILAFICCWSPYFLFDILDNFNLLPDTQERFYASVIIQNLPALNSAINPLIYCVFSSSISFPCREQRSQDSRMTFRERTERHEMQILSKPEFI
Tau fluor counter: counter-screen for tau fibril formation inhibitors | tau K18 P301L Alexa594 fluorescence, heparin fibrillization | Potency, µM (top dose mostly 57.7 µM), inactives show at the top dose activity change, negative = decrease | 280,000 compounds, 0.93% hits; further: nearly all actives have a fitted effect of over 55% in size
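Human K18 P301L tau (15 uM unlabeled plus 0.24 uM Alexa 594-labeled, final) in 100 mM sodium acetate pH 7 was mixed with compound and 20 uM heparin and incubated 6 hr at 37 C.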
Tau fibril FP: blocks human tau fibril formation measured by polarization. P10636. K18 P301L tau heparin fibrillization, Alexa594 FP, 6 h. 280,000 compounds, 0.39% hits. Potency, µM (highest dose often 57.7 µM), without a hit: at the highest dose activity, negative = inhibition, most hits filed as inhibitors; further: nearly all actives have a fitted effect of over 55% in size
Target sequence (P10636 561-689 P618L limits assumed): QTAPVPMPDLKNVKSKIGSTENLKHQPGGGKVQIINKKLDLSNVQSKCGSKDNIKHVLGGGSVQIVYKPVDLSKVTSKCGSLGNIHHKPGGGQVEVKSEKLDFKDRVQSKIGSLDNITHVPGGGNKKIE
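Quantitative HTS format: compounds meet 15 uM recombinant K18 P301L tau and Alexa 594-tau tracer in 100 mM sodium acetate pH 7; 20 uM heparin triggers fibrillization at 37 C over 6 hr; FP gives the signal.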
Tau fibril ThT: tau fibrillization inhibition (ThT binding); P10636; recombinant tau K18 P301L, heparin-induced fibrillization, ThT fluorescence; Potency, µM (highest dose often 57.4 µM), for the others: at the top dose activity, negative = inhibition, actives largely listed as inhibitors; 270,000 compounds, 2.1% hits; further: nearly all actives have a fitted effect of over 55% in size
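ThT emission at 510 nm, taken 1 hr after adding 30 uM dye, quantifies aggregates formed when 20 uM heparin acts on human tau K18 P301L for 6 hr at 37 C.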
Luc counter: Kinase-Glo luciferase inhibition (counter-screen); AID 1379; Potency, µM (doses to about 38.3 µM), for inactives: at the highest dose activity change, negative = inhibition, actives largely listed as inhibitors; 200,000 compounds, 0.28% hits; Kinase-Glo luciferase, ATP luminescence, 8 min; Q27757; further: nearly all actives have a fitted effect of over 60% in size
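Light output from Kinase-Glo luciferase with luciferin and 10 uM ATP in 50 mM imidazole pH 7.2, KCl, MgCl2, Tween 20, BSA; compound pin-delivered, 8-min ambient incubation, then luminescence read.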
The depositor's hits bear a star; ? = inconclusive; · = not tested or not shown; ! = repeats disagree; [ ] = dose if it differs, or a comment. The call rests on the fitted dose curve; in most records, active means well fitted curve in the direction sought with a large enough effect; inconclusive means small, poorly fitted or top-dose-only effect, or another doubt; inactive means no such curve, though single readings can be large; an effect the other way counts as inactive or inconclusive. On the % scale 0 is the no-effect control and ±100 the full control effect; potency means the concentration at half of the fitted maximal effect.

SMILES	NPSR antag	Tau fluor counter	Tau fibril FP	Tau fibril ThT	Luc counter
COc1ccccc1NS(=O)(=O)c1cc(NC(=O)Nc2ccccc2)ccc1N1CCCCC1	-11%	?	22µM*	17%	-6%
CC1(OC(=O)C2CCCC2)C(=O)C=C2C=C(c3ccsc3)N(CCc3ccccn3)C=C2C1=O (stereo unspecified)	-16%	-19%[11.6 µM]	?	4µM*	-7%[7.66 µM]
CC(=O)[C@H]1[C@@H]2C(=O)N(c3cccc(Cl)c3)C(=O)[C@@H]2[C@H]2c3ccccc3C=CN21	-6%[46.1 µM]	-23%	-18%	?	-4%
O=C1C(NS(=O)(=O)c2cccs2)=C(N2CCN(Cc3ccccc3)CC2)C(=O)c2ccccc21	-35%	?	-12%	16µM*	·
Cc1ccc(-c2ccc(/C=C(\C#N)C(N)=S)n2C)cc1	3%	?	-3%	1µM*	·
O=C(NCC(c1cccnc1)N1CCc2ccccc2C1)C(=O)Nc1ccccc1 (stereo unspecified)	·	-26%	10%	1.6µM*	·
O=C(O)CCC(NC(=O)C1CCCN1C(=O)OCc1ccccc1)C(=O)O (stereo unspecified)	-19%	-15%	-11%	-11%	3%
O=[N+]([O-])c1cc(/C=N/n2cnnc2)ccc1N1CCCC1	-15%	-9%	5%	7.9µM*	-1%
Cc1cccc2c(N=Nc3ccc(S(=O)(=O)Nc4cccc(Cl)c4)cc3[N+](=O)[O-])c(O)[nH]c12	-3%	5.6µM*[quencher]	4%	?	-4%
COc1ccc(NC(=O)c2cc(S(=O)(=O)N3CCCCCC3)cn2C)cc1Cl	·	-9%	-14%	11%	·
O=C(/C=C/Nc1ccccc1Br)c1ccccn1	-11%[46.1 µM]	-14%	-3%	?	13µM*
COc1ccc(NC(=O)C2=C(C)C(=O)OC23CCN(C(C)C)CC3)cc1Cl	·	-7%	-8%	-1%	·
CNc1ccc(/C=C2\COc3ccccc3C2=O)cc1[N+](=O)[O-]	-4%[46.1 µM]	-12%	-2%	1.6µM*	-3%
COCCNC(=O)COc1ccc(OCCNC[C@H](O)COc2ccccc2)cc1	·	0%	6%	3%	·
COC(=O)CCC(=O)OC1(C)C(=O)C2=CN(Cc3ccc(OC)cc3)C(c3ccc(OC)cc3)=CC2=C(Br)C1=O (stereo unspecified)	·	-17%[11.6 µM]	5%[11.6 µM]	-16%[11.5 µM]	-1%[7.66 µM]
O=C1C(NS(=O)(=O)c2ccc(Cl)cc2)=C(N2CCCCC2)C(=O)c2ccccc21	1%[46.1 µM]	?	?	16µM*	-16%
CCCn1c(C)nc2c(N(C)CCN(C)C)nc(C)nc21	·	-14%	0%	-15%	-4%
CCCCNc1cc(NC2CCCCC2)c2c3c(onc13)-c1ccccc1C2=O	·	?	1%	?	·
COc1ccc(CCN2C(=O)CC(Nc3ccc(N4CCOCC4)cc3)C2=O)cc1OC (stereo unspecified)	-24%[46.1 µM]	-13%	5%	13µM*	10%
CCc1ccc2oc(-c3cc(N=Cc4cccc(OC)c4O)ccc3O)nc2c1	-14%[46.1 µM]	?	7%	14µM*	-8%
Cc1[nH]c2ccccc2c1/C=N/Nc1nc2ccccc2[nH]1	?	?	-5%	·	·
O=C(O)CCCNc1cc(N2CCN(C3CCCCC3)CC2)c2noc3c2c1C(=O)c1ccccc1-3	·	?	?	8.9µM*	·
O=C(Nc1ccc2c(c1)N(Cc1ccccc1)C(=O)c1ccccc1S2)NC1CC1	-24%[46.1 µM]	?	22µM*	6%	-2%
CCn1cc(C(=O)NCC2CCCO2)c(=O)c2cc(S(=O)(=O)N3CCC(C)CC3)ccc21 (stereo unspecified)	-11%[46.1 µM]	-16%	5%	-11%	1%
S=C(NNc1cccc(Cl)c1)NC1CCCCC1	-53%	-28%	?	25µM*	-1%
SMILES	NPSR antag	Tau fluor counter	Tau fibril FP	Tau fibril ThT	Luc counter
O=C(Nc1cccc(-c2csc(Nc3ccccc3)n2)c1)c1ccccc1	?	13µM*[quencher]	2%	?	·
COc1ccc(C(=O)C2C3C4COC(O4)C(=O)C3C3C=Cc4ccccc4N32)c(OC)c1 (stereo unspecified)	·	20µM*[fluorescent]	11µM*	20µM*	-30%
Cc1ccc(OCC(=O)c2cc(C)c(C)cc2C)c([N+](=O)[O-])n1	?	?	?	16µM*	-2%
Cc1ccc(C)c(N(C)S(=O)(=O)c2ccc3[nH]cc(C(=O)NC4CCCC4)c(=O)c3c2)c1	·	?	16µM*	5%	·
COc1ccc(OC)c(S(=O)(=O)NCCS(=O)(=O)N2CCN(c3ccccc3)CC2)c1	·	-19%	2%	-6%	·
COc1ccc([C@H]2[C@H](C(=O)OC(C)(C)C)N3N=Cc4ccccc4C3C23C(=O)c2ccccc2C3=O)cc1OC (stereo partly specified)	7.9µM*	?	-8%	?	-3%
COc1ccc(N=Cc2c(O)c3ccccc3n2C(C)=O)cc1	-28%	?	?	16µM*	·
COc1ccc2c(c1)-c1nc(/N=C/c3ccc(O)cc3)sc1CC2	16%	?	?	28µM*	2%
CN1C(=O)/C(=C/C=C2\SCCN2C)N(C)C1=S	-50%	-15%	-8%	28µM*	?
COc1cc(C)c(/C=C/C(C)=C/C=C/C(C)=C/C(=O)O)c(C)c1C	·	?	-11%	25µM*	·
O=C(CSc1ncc(CO)n1Cc1ccccc1)Nc1ccc(C(F)(F)F)cc1	·	-20%	-11%	3%	·
Fc1ccc(-c2cc(-c3nc(-c4ccccc4)no3)[nH]n2)cc1	·	-13%	-6%	16%	·
Cc1nc2c3cccnc3nn2c(C)c1CCC(=O)NCc1ccccc1Cl	·	-4%	2%	-4%	·
CCOC(=O)N1CCN(S(=O)(=O)c2ccc(C(=O)NNc3nc4c(C)cccc4s3)cc2)CC1	-1%	?	?	20µM*	10%
COc1ccc(Nc2cc(C(=O)NCc3ccccc3)c3ccccc3n2)cc1	·	?	?	-13%	·
Cc1ccccc1Nc1c(-c2c[nH]c3ccccc23)nc2ccccn12	·	?	4%	-13%	·
O=C1C(=O)N(Cc2cccc([N+](=O)[O-])c2)c2ccccc21	15%	3%	5%	-13%	0%
C=CCNC(=O)N1CCc2nc(-c3ccccc3)c3c(c2C1)CO[C@@H](C)C3	·	-3%[11.6 µM]	-3%[11.6 µM]	3%[11.5 µM]	-5%[7.66 µM]
O=C1O/C(=C/Br)CCC1c1cccc2ccccc12 (stereo unspecified)	?	?	?	18µM*	-2%
COc1ccc2[nH]cc(CC(N)C(=O)O)c2c1 (stereo unspecified)	·	-27%	-12%	?	-1%
COc1ccc(-c2cc(-c3c(O)c(OC)c4occc4c3OC)[nH]n2)cc1	-22%[46.1 µM]	13µM*[quencher]	14%	11µM*	0%
O=C(NCC1CCN(c2ccc(S(=O)(=O)N3CCOCC3)cc2)CC1)c1ccc(Cl)cc1	-27%[46.1 µM]	-29%	1%	-16%	-3%
COc1ccc(O)c(/C=N/NC(=S)Nc2cccc(S(=O)(=O)N(C)C)c2)c1	?	?	?	?	-2%
Cc1c(N=Cc2nc3ccccc3[nH]2)c(=O)n(-c2ccccc2)n1C	-23%[46.1 µM]	2%	3%	-6%	-22%
Cc1ccc(NC(=O)N2CCN(c3nnc(C)c4c(C)n(-c5ccccc5)nc34)CC2)cc1Cl	·	-10%	-7%	?	·
CCn1c(=O)c2sccc2n2c(CCCC(=O)N3CCN(c4cc(C)ccc4C)CC3)nnc12	·	-6%	7%	-8%	·
CC(/C=C(\NC(=O)c1ccccc1)C(=O)N=Nc1c(O)[nH]c2ccc(C)cc12)=C\c1ccccc1	-19%[46.1 µM]	?	-3%	20µM*	-3%
O=C(O)c1ccc(N/N=C/c2cc3c(cc2[N+](=O)[O-])OCO3)cc1	-49%	-29%	3%	14µM*	?
